Test [1] is described as follows: NCI Yeast Anticancer Drug Screen. Data for the rad50 strain (AID 155).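 Further: 0% = growth of vehicle-only cultures of the same strain.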 Particulars: S. cerevisiae rad50 strain growth inhibition; at 50.0 µM; active compounds read high. The method, boiled down: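 Compounds were tested on a yeast strain with an engineered DNA damage repair alteration; the reported value is growth inhibition normalised to vehicle treatment.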
Test [2] can be described thus: NCI Yeast Anticancer Drug Screen. Data for the mec2-1 strain (AID 157). Conditions: S. cerevisiae mec2-1 strain, at 50.0 µM, active compounds read high. The method, boiled down:
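Compounds were applied to mec2-1 yeast cells. Their growth was then compared with that of vehicle-treated cultures to give growth inhibition.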

Test [3] is described as follows: NCI Yeast Anticancer Drug Screen. Data for the sgs1 mgt1 strain (AID 161).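 Further: 0% = growth of cultures given vehicle only.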 Conditions: S. cerevisiae sgs1 mgt1 strain, at 50.0 µM, active compounds read high. Summed up: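 Growth of a repair-deficient yeast mutant was monitored after compound treatment and expressed as inhibition relative to vehicle-treated cultures.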
A short description of test [4]: NCI Yeast Anticancer Drug Screen. Data for the cln2 rad14 strain (AID 165).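 Further: 0% = growth equal to vehicle treated cultures.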 Conditions: S. cerevisiae cln2 rad14 strain, at 50.0 µM, active compounds read high. The method, boiled down: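 Strain: cln2 rad14 yeast, altered in cell cycle control and DNA damage repair. Read-out: growth inhibition vs vehicle.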
A short description of test [5]: NCI Yeast Anticancer Drug Screen. Data for the bub3 strain (AID 167). Conditions: S. cerevisiae bub3 mutant strain, at 50.0 µM, active compounds read high. The method, boiled down: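 Growth of a checkpoint-deficient yeast mutant is measured after compound exposure. Values represent inhibition relative to vehicle.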
Test [6] is described as follows: NCI Yeast Anticancer Drug Screen. Data for the mlh1 rad18 strain (AID 175). Conditions: S. cerevisiae mlh1 rad18 strain growth inhibition; at 50.0 µM; active compounds read high. Summed up:
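A repair-deficient yeast strain is exposed to test compound, and growth is scored relative to vehicle-treated controls.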

The panel holds about 79,000 compounds, 15% with a hit somewhere; the sample as a whole holds those more often. Unmarked numbers belong to inactive results. The source made the active and inactive calls. No stated cut-off is given here; in the data, active means growth inhibition above about 70%; inactive means the rest.

Regarding `O=C1Nc2ccccc2/C1=N/N=P(c1ccccc1)(c1ccccc1)c1ccccc1`, the growth inhibition was -10.2% in test [1]; 0.35% in test [2]; 10.1% in test [3]; 2.4% in test [4]; -5.8% in test [5]; -5.15% in test [6].

`COc1ccc(Cl)cc1NC(=O)Oc1cc2ccccc2cc1C(=O)Nc1ccccc1`: the growth inhibition is -9.4% in test [1]; -8.05% in test [2]; -21.4% in test [3]; -25.1% in test [4]; -3.25% in test [5]; -13.8% in test [6].

For the compound `CCC(=O)C1CCCCN1` (stereo unspecified), the growth inhibition in test [1] is 10.7%; in test [2] it was 17.1%; in test [3], -11.1%; in test [4], -48.4%; in test [5], -3.15%; in test [6] it was 3%.

Take `CCCCOCCOCC(C)O` (stereo unspecified): the growth inhibition is 14.9% in test [1]; 10.2% in test [2]; 37.2% in test [3]; -24.4% in test [4]; -8.4% in test [5]; 2.05% in test [6].

Turning to `CC(C)(C)C1=CC(=O)C(C(C)(C)C)=CC1=O`, the growth inhibition in test [1] is -2.35%; in test [2], 3.2%; in test [3] it was -17.2%; in test [4] it was -55%; in test [5] it was -7%; in test [6] it was 17.7%.

Take `Clc1ccc2nsnc2c1Cl`: the growth inhibition in test [1] was -0.1%; in test [2], -1.25%; in test [3] it was -3.75%; in test [4] it was -19.4%; in test [5], 7.8%; in test [6], 8.1%.

As for `CC1(C)CC(=O)C(/C=N/C(N)=S)=C(O)C1`, the growth inhibition in test [1] is -20.3%; in test [2], -52.1%; in test [3], -13.8%; in test [4], 6.2%; in test [5], -0.85%; in test [6], -31.6%.

With `Cc1cc(C)c(NS(=O)c2cccc(Cl)c2)c(C)c1` (stereo unspecified), the growth inhibition in test [1] was -29.1%; in test [2] it was -26.3%; in test [3], -59.2%; in test [4] it was 1.35%; in test [5], -35.2%; in test [6], -50.2%.

In the case of `NC(CC(=O)NC(CC(=O)O)C(=O)O)C(=O)O` (stereo unspecified), the growth inhibition in test [1] was -5.5%; in test [2], -1%; in test [3], -8.9%; in test [4], -56%; in test [5] it was -20%; in test [6], 5.2%.

In the case of `Cc1ccnc(N=C(N)Nc2cc(C)ccn2)c1`, the growth inhibition in test [1] was 19.6%; in test [2] it was 26.4%; in test [3], 13.1%; in test [4], 11.2%; in test [5], 6.75%; in test [6] it was 8.85%.

Turning to `CC(C)OC(CCC#N)c1ccccc1` (stereo unspecified), the growth inhibition in test [1] was -20.1%; in test [2], -48.6%; in test [3] it was -33.3%; in test [4], -8.3%; in test [5], -32.9%; in test [6] it was -34.1%.

In the case of `COC(=O)[C@]1(C)CCC[C@]2(C)c3ccc(C(C)=O)cc3C(=O)C[C@@H]12`, the growth inhibition in test [1] was -1.5%; in test [2], -10.8%; in test [3], 9.5%; in test [4] it was -31.6%; in test [5], -8.5%; in test [6] it was -15.1%.

`O=C1C2=C(Nc3cc(Cl)ccc3N2)OC1c1c[nH]c2ccc(COc3ccccc3)cc12` (stereo unspecified): the growth inhibition was -22.4% in test [1]; 6.6% in test [2]; -1.55% in test [3]; 30.4% in test [4]; -15% in test [5]; -4.1% in test [6].

`COc1ccccc1NC(N)=S`: the growth inhibition in test [1] is -9.1%; in test [2] it was -8.5%; in test [3] it was 5.65%; in test [4], 3.25%; in test [5], -4%; in test [6], -26.9%.

Take `COC(=O)NN/C=C(\C=Nc1ccccc1)[N+](=O)[O-]`: the growth inhibition in test [1] was -0.25%; in test [2], 11.1%; in test [3], 17.4%; in test [4] it was 18.4%; in test [5] it was 12.9%; in test [6], 5.4%.

For `CC1(C)C2CCC1(C)C(OC(=O)C1OC(O)C(O)C(O)C1O)C2` (stereo unspecified), the growth inhibition in test [1] was -1.3%; in test [2], 24.9%; in test [3], 12.8%; in test [4], -2.75%; in test [5], 27.6%; in test [6], 28.9%.

`C[N+](C)(C)C/C=C/C[N+](C)(C)C`: the growth inhibition in test [1] was 9.85%; in test [2], -3.1%; in test [3] it was -5.95%; in test [4], -22.3%; in test [5], 0.85%; in test [6], 1.85%.

On to `CC(C)N(C(=O)C12CC3CC(CC(C3)C1)C2)C(C)C`, for which the growth inhibition in test [1] was 24.9%; in test [2], 0.45%; in test [3], 8.05%; in test [4], 13.2%; in test [5] it was 20.9%; in test [6], 6.15%.

In the case of `CCCCCCCCCCCCCCCCS(=O)(=O)N/N=C/c1ccc2c(c1)OCO2`, the growth inhibition in test [1] is 13.9%; in test [2], 3%; in test [3] it was 3.5%; in test [4], 4.05%; in test [5], -0.55%; in test [6] it was -3.25%.

Turning to `CCCC(CCC)(CCC)CCN(C)C`, the growth inhibition is -6.85% in test [1]; -5.95% in test [2]; -14.9% in test [3]; -23.9% in test [4]; -8.65% in test [5]; -33.8% in test [6].

Turning to `COc1ccccc1C1(CBr)OCCO1`, the growth inhibition in test [1] is -6.15%; in test [2] it was -7.7%; in test [3], 6.55%; in test [4], -5.4%; in test [5], -3.85%; in test [6], 9.4%.

Take `N#CC(c1ccccc1)C1CCCCC1` (stereo unspecified): the growth inhibition in test [1] was -8.65%; in test [2], -20%; in test [3], -4.95%; in test [4], -4.3%; in test [5] it was 6.1%; in test [6], 20.4%.

Take `O=C(NC(=S)Nc1ccc2ccccc2c1)c1ccc(Cl)cc1Cl`: the growth inhibition in test [1] was -1.45%; in test [2], 1.2%; in test [3], 28.2%; in test [4], -10.6%; in test [5] it was 23.4%; in test [6] it was -41.1%.

Consider `O=S(=O)(O)CCCC1S(=O)(=O)OCCOS1(=O)=O`, for which the growth inhibition in test [1] was -55.1%; in test [2], -21.8%; in test [3], -8.4%; in test [4], -16.4%; in test [5], -1.3%; in test [6] it was -25.8%.

`COC(=O)C1=C(C(=O)OC)C2CCC1O2`: the growth inhibition in test [1] is -0.5%; in test [2], -6%; in test [3] it was -0.4%; in test [4] it was -11.7%; in test [5] it was 8.35%; in test [6], -17.6%.

In the case of `NC(=O)C(=O)N/N=C1/c2ccccc2CC1C1(O)C(=O)Nc2c(Cl)cc(Cl)cc21` (stereo unspecified), the growth inhibition is 50.4% in test [1]; 30.9% in test [2]; 38.5% in test [3]; 16.6% in test [4]; 3.55% in test [5]; 44.2% in test [6].

With `C/C1=C/C2=CC(C)C[C@@H]2C(=O)[C@]2(C)C(=O)CC(C)(C)[C@H]2CC1=O` (stereo partly specified), the growth inhibition was 5.5% in test [1]; -8.6% in test [2]; 22.4% in test [3]; 5% in test [4]; -13.6% in test [5]; -87.3% in test [6].

Turning to `O=C1c2cc3c(cc2CC1Cc1ccc2c(c1)CCC2)CCC3` (stereo unspecified), the growth inhibition in test [1] was -28.8%; in test [2], -23.8%; in test [3] it was -33.2%; in test [4] it was -34%; in test [5], -20.5%; in test [6], -33.1%.

For `CC(=O)c1ccc(N=NN(C)C)cc1`, the growth inhibition is 0.2% in test [1]; 1% in test [2]; -2.65% in test [3]; -18.4% in test [4]; -21.9% in test [5]; -15.6% in test [6].

Regarding `N/C(=C\C(=O)c1ccccc1)C(=O)c1ccccc1`, the growth inhibition was 5.7% in test [1]; 4.65% in test [2]; -15.5% in test [3]; -10.7% in test [4]; 0.65% in test [5]; -1.55% in test [6].

For `O=S1(=O)C2CCCCCC2(N2CCOCC2)C1C1CCCCC1` (stereo unspecified), the growth inhibition is 16.7% in test [1]; 22.4% in test [2]; -0.45% in test [3]; 25.4% in test [4]; 6% in test [5]; 15.1% in test [6].

Turning to `CCCCCCCCCCCCCCCCC1Cc2ccccc2C1`, the growth inhibition is -12.6% in test [1]; 8% in test [2]; -12.8% in test [3]; -12.1% in test [4]; -4.15% in test [5]; -7.6% in test [6].

Take `CC(C)CCCC(C)C1CCC2C3CCC4CC(=O)/C(=C\O)CC4(C)C3CCC12C` (stereo unspecified): the growth inhibition was 70.3% (active) in test [1]; 51.5% in test [2]; 79.4% (active) in test [3]; 38.6% in test [4]; 25.6% in test [5]; 67.2% in test [6].

In the case of `O=C(O)c1nn(-c2ccccc2)c2c1CSc1ccccc1-2`, the growth inhibition in test [1] is 35.5%; in test [2], 34.2%; in test [3] it was 25.6%; in test [4] it was 27.2%; in test [5], 16.9%; in test [6] it was 13.2%.

`c1ccc2c(c1)SCCCSCCCS2`: the growth inhibition was -4.35% in test [1]; -4.6% in test [2]; -5.45% in test [3]; -9.4% in test [4]; 9.15% in test [5]; -11.4% in test [6].

Consider `CCCc1nc(N)nc(C(=O)Nc2cccc(C(F)(F)F)c2)c1CC`, for which the growth inhibition in test [1] is -15.2%; in test [2], -19.4%; in test [3], 5.1%; in test [4], 4.05%; in test [5] it was 2.15%; in test [6], -8.25%.

On to `Cc1cc2nc3ccc(=[N+](C)C)cc-3sc2cc1N`, for which the growth inhibition in test [1] is -24.2%; in test [2], -39.8%; in test [3], -20.6%; in test [4] it was -14.2%; in test [5], -25.8%; in test [6] it was -24.1%.

On to `O=c1[nH]ncc2ccccc12`, for which the growth inhibition in test [1] is -3.1%; in test [2] it was -16.2%; in test [3], -3.95%; in test [4], -53.5%; in test [5], -4.75%; in test [6], -2.45%.

`CC1CNC(=S)N(c2cccc3ccccc23)C1=O` (stereo unspecified): the growth inhibition was -4.8% in test [1]; -1% in test [2]; -3.7% in test [3]; -5% in test [4]; -9.35% in test [5]; 4.2% in test [6].

Take `O=c1/c(=C/c2ccco2)sc2nc3ccccc3n12`: the growth inhibition in test [1] was 15.8%; in test [2] it was 5.35%; in test [3] it was 14.5%; in test [4] it was 29.8%; in test [5] it was 30.1%; in test [6], 20.4%.

Turning to `CC(=O)N1Cc2ncnc(N)c2C1`, the growth inhibition in test [1] is -12.3%; in test [2], -8.9%; in test [3], -20.7%; in test [4], -10.6%; in test [5], -2.35%; in test [6] it was -10.4%.

For the origin of these results see PubChem BioAssay (NCI).
